In the supplement of paper PMC6555819 one finds PBM binding z-score data, which are given here for 40 sequences.

This test concerns VDR:RXRa (NR concentration 270 nM, RXRa partner concentration 90 nM). The experiment in a line: PBM binding z-score (relative to random genomic background probes); higher = stronger binding; sequences stand for … in GC…GCGATTGACAGCGTAGAATGAAGG
As to the method: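 Protein-binding microarray (Agilent 4x180K custom design, double-stranded 60-nt probes: 5' GC cap, 34-nt variable region, 24-nt constant primer region; full probe sequence given). Purified or IVT nuclear receptor:RXRα heterodimers (3:1 NR:RXRα, mostly 270:90 nM) or homodimers were incubated for 1 h in PBS with 2% milk and no ligand, then detected with Alexa488 antibodies. Fluorescence from o1-orientation probes (~5 replicates averaged) was converted to z-scores against 500 random hg19 background probes. Variable regions are seed direct-repeat (DR0–DR5) sites, all their single-nucleotide variants and half-site ablations.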
As to CCTAGTTGGTCAAGGTCACACAAGCTATAGGTAC, the PBM binding z-score is 4.38.
To AGCTCTAGGTAACAAGTTCAGTGAAAGAGAGGAC belongs 1.94; to AGGCAAAGTTCATCTAGGTAACGTAAGATATGCT, 4.86.
To CCAGACAGGTGAGAAGGTAATTCAGCCTCGATTA belongs -0.16; to TCAAGTAGGTTACCAATGGGGCATTCAGCTTTCT, 0.549; to TCTCGGAGGACACGAAGGTAAGAGCTTTCCAGAG, -0.386.
Take TTATATAGGTAAAAGGTGAAAGTCGGTGTGGTAA: the PBM binding z-score amounted to 1.4.
Then TCATATAGGTAAAAGGTGAGAGTCGGTGTGGTAA, with 1.29; and CTACCAAGGTGAACCAGGTCGTTGATTACTATTC, with 4.93.
CCTAGTTGGTCAGGCGGTCACACACCGGATATGA: the PBM binding z-score worked out at 0.0126.
Then AGTCAAAGTTCACTAGGTGACGTAAGATTCAGCT, with 4.03; and TTACCAAGGTGAAAAGTCGTTGATGCACGCCTTG, with 0.0875.
To TAGCCTAGGTCATGCGGGCCAGTACAGTGTCGGC belongs 2.83.
Then TCGAGTAGGTTAGGGTCATTCAGAATGGCGTCGA, with 4.32.
The sequence GCGACTGGGGCAAAGCAGGTAACCATAAGGTTGG came in with a PBM binding z-score of -0.313.
To TCTATTAGTTCATTAGGGCAACCGAAACAGCGGA belongs 2.2.
Then CCGACTAGGGCATAAGGTTACCATAAGCCAGCCC, with 0.257; and GCGACCGGGGCAAAGCAGGTTACCATAAGGTTGG, with 0.7.
On to CCTAGCAGGCCAATCTGGGTCACTAAAGGCTTGA, for which the PBM binding z-score is 0.366.
Then CGAACGGGGGCATGAGTTGATAGCAAATGCCGAT, with 3.88; and CAAACTAGGTCCAGGTCAAAGTCGGTTTGTGCCA, with 3.06; and CTCGAAAGGTCGGTCGAGGTGAGTATACGGATAA, with 2.25.
Then CGACCTAGGTCATCCAGGACAGTGAATACATTGA, with 4.85; and CCTACTGGGCCACGAAAGGTCATTTATTCAGTGA, with 4.27.
In the case of CCTACTGGGCCATCAGGTCATTGATATCAACGTT, the PBM binding z-score is 1.81.
With CCTTACGTGTCACGAGGTTATAGCACGACGAGCG, the PBM binding z-score turned out to be 1.89.
Sequence CGAACTAGGTCAGAACAGGACAATGAAGGATGAT returned a PBM binding z-score of 1.11.
Take CCTAGCAGGCCAGGATCACTCAAGCATTTCGCTT: the PBM binding z-score was -0.583.
For CCTCGGAGGACAACAGGAGGTCAGAGATGCCAGA, the PBM binding z-score was 2.29.
To ACTAGCATGCCAAGTTTGGGTCACTCAAACAAAG belongs 0.531; to CTCGTAAGGTCGGTTGAGGTGAGTATACGGATAA, 1.75.
Then CAGCCCAGGTCAGGGCCAGTATAGGAGGAACGTT, with 0.803; and GCAGACAGGTGAAACGCAGGTAACGCAGGGTGGC, with -0.489; and ATCGAAAGGCCGACGAGGTGAGTATACACCGTTT, with 0.176.
Then ACTTACGGGTCAACGAGGTTATAGAACGCGTATA, with 7.78; and GTGACTGGGGCATCAGCAGGTTACCATAACTTAA, with 0.163; and TCTGCTAGGTCGACGATGGTCAGCTAATCTGCTA, with -0.229.
Sequence CCGACTGGGGCATGAGGTTACCATAAGCCAGCCC showed a PBM binding z-score of -0.146.
Then GCTGCTAGGTCAACTGATTGTCAGCTAAAGCTCG, with 1.14.
To GGAGACAGGTGAAACGCAGGTAACTCAGGGTGGC belongs -0.319.
